Test results as given in ChEMBL document CHEMBL3433997, “St. Jude Leishmania screening dataset” (2016).

Key:
Type in all cases: functional
[1] = target: Solute carrier family 2, facilitated glucose transporter member 1 (Homo sapiens) (UniProt P11166); test: ST_JUDE_LEISH: Cytotoxicity at 2uM final concentration against transgenic Leishmania Mexicana promastigotes LmGLUT1 that are glucose transport deficient and complemented with the human glucose transporter GLUT1. Activity is measured by DNA content using SYBR green in vitro
[2] = target: Hexose transporter 1 (Plasmodium falciparum) (UniProt O97467); test: ST_JUDE_LEISH: Cytotoxicity at 2uM final concentration against transgenic Leishmania Mexicana promastigotes LmPfHT that are glucose transport deficient and complemented with the Plasmodium falciparum hexose transporter. Activity is measured by DNA content using SYBR green in vitro
[3] = target: Glucose transporter (Leishmania mexicana) (UniProt O61059); test: ST_JUDE_LEISH: Cytotoxicity at 2uM final concentration against transgenic Leishmania Mexicana promastigotes LmGT2 that are glucose transport deficient and complemented with the L. Mexicana glucose transporter 2. Activity is measured by DNA content using SYBR green in vitro

Sequence of Solute carrier family 2, facilitated glucose transporter member 1 (Homo sapiens) (P11166 whole entry): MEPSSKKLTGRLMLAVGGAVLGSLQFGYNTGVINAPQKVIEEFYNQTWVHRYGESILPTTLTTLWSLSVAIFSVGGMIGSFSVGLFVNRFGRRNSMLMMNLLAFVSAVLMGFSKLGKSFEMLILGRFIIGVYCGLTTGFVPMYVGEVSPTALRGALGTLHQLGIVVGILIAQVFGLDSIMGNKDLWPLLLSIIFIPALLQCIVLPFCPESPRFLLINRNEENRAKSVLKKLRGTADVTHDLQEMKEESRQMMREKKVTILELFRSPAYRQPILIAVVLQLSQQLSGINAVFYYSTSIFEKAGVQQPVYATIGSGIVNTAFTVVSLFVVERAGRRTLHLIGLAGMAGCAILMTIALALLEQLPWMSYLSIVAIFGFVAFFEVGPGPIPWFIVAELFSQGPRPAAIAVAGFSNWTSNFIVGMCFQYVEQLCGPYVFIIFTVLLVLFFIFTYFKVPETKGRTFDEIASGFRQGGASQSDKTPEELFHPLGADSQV

Structure (SMILES) | inhibition [1] | inhibition [2] | inhibition [3]
O=S(=O)(NCCN1CCCC1)c1cccc(-c2ccc(CNCc3ccsc3)cc2)c1 | 2.71% | 1.13% | 3.02%
COc1ccc(CNc2nc(NCc3ccccc3)c3cc(OC)c(OC)cc3n2)cc1OC | 4.35% | 5.92% | 0.89%
O[C@H]1[C@H](OCc2ccc(-c3ccccc3)cc2)CC[C@@H]1N1CCCCC1 | 0.73% | 1.54% | 8.6%
COc1ccc(CNC2Cc3ccccc3C2)cc1-c1cccc(S(=O)(=O)NCCN2CCCC2)c1 | 4.54% | 1.69% | 3.08%
NC(=O)c1ccc(NC(=O)CN(Cc2ccc(Cl)cc2)S(=O)(=O)c2ccccc2)cc1 | 7.52% | 5.01% | 7.46%
COc1cc(NCCCNCc2cn(Cc3cc(Br)cc(Br)c3)c3ccccc23)nc2ccccc12 | 4.87% | 1.54% | 2.54%
Nc1cc(-c2cc3c(OCc4ccccc4)cccc3[nH]2)ccn1 | 1.13% | 4.32% | 1.6%
CC(C)NCc1cccc(-c2cccc(NC(=O)c3ccc(C#N)cc3)c2)c1 | -1.2% | 1.04% | -1.22%
O=C(CCc1ccccc1)N[C@H](Cc1c[nH]c2ccccc12)C(=O)N1CCC(NCc2ccc3c(c2)Cc2ccccc2-3)CC1 | 7.69% | 7.43% | 7.1%
COc1c(C2CCN(CCN3CCC(CNC(=O)c4ccc(-c5ccc(C#N)cc5)cc4)CC3)CC2)ccc2c1CCCC2 | 3.97% | 8.83% | 8.54%
CCOc1cc2c(cc1S(=O)(=O)c1ccc(COc3ccc(C(F)(F)F)cc3)cc1)CCN(C)CC2 | 1.72% | 3.79% | 1.18%
COc1cccc(CCNCc2ccc(-c3cccc(CNC4CCCC4)c3)cc2)c1 | 7.38% | 5.19% | 3.02%
